According to PubChem BioAssay (EPA / NIEHS):
Records with an inconclusive call do not appear. Where a structure was tested more than once in an assay, its records may differ in their call. Active and inactive are the calls of the source. The calls were made as follows: active = hit-call score of the fitted dose curve at least 0.9, where 1 is the maximum; inconclusive = response in the unintended direction; inactive = score below 0.9.

Columns and labels:
[1] = TOX21_p53_BLA_p2_viability: Viability Assessment in the Tox21 HCT-116 p53 Agonism Beta-lactamase Assay, Phase 2 (AID 2283591);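 also: actives lower the ATP signal meaning cytotoxicity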
In short: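 HCT-116 p53-bla cells (4000/well) rested 5 h at 37C, then received compounds in DMSO (217-fold dilution) for 16 h at 37C, 5% CO2. After the CCF4 read, CellTiter-Glo was added; ATP luminescence was read after 30 min at room temperature.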

[2] = biological target: Cellular tumor antigen p53 (Homo sapiens) (UniProt P04637); assay: TOX21_p53_BLA_p2_ratio: Tox21 HCT-116 p53 Agonism Beta-lactamase Assay, Ratio, Phase 2 (AID 2283592)
In short: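 First, HCT116 reporter cells settle for 5 h at 37C. Next, DMSO compound solutions are pinned in (217-fold dilution) and left 16 h. Finally, CCF4-AM substrate is loaded 2 h at room temperature and the 460/530 nm ratio read.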

[3] = biological target: Cellular tumor antigen p53 (Homo sapiens) (UniProt P04637); assay: TOX21_p53_BLA_p5_ratio: Tox21 HCT-116 p53 Agonism Beta-lactamase Assay, Ratio, Phase 5 (AID 2283599)
In short: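 HCT-116 cells carrying a p53-inducible beta-lactamase reporter were seeded at 4000 cells/well and dosed after 5 h with compound in DMSO (217-fold dilution). After 16 h at 37C, CCF4-AM substrate was added for 2 h, and the 460/530 nm emission ratio was scored as gain-of-signal versus DMSO.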

[4] = TOX21_p53_BLA_p4_viability: Viability Assessment in the Tox21 HCT-116 p53 Agonism Beta-lactamase Assay, Phase 4 (AID 2283597);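 also: hits lower the luminescence signal meaning cytotoxicity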
In short: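 4000 HCT116 cells per well; 5 h attachment; compounds from DMSO, 217-fold dilution; 16 h at 37C. Then CCF4-AM, 2 h RT, followed by CellTiter-Glo, 30 min RT, luminescence. Decrease = cytotoxicity.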

[5] = TOX21_p53_BLA_p5_viability: Viability Assessment in the Tox21 HCT-116 p53 Agonism Beta-lactamase Assay, Phase 5 (AID 2283600)
In short: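 Decreased CellTiter-Glo luminescence denotes lost viability. Exposure: 16 h at 37C, 5% CO2, with compounds from DMSO stocks diluted 217-fold in wells of 4000 cells.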

[6] = biological target: Cellular tumor antigen p53 (Homo sapiens) (UniProt P04637); assay: TOX21_p53_BLA_p4_ratio: Tox21 HCT-116 p53 Agonism Beta-lactamase Assay, Ratio, Phase 4 (AID 2283601)
In short: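 HCT116 cells carrying an inducible beta-lactamase reporter were plated at 4000 cells/well, rested 5 h, then exposed to compounds in DMSO (217-fold dilution) for 16 h at 37C. CCF4-AM substrate was loaded 2 h at room temperature; 460/530 nm emission ratio scored gain-of-signal versus DMSO.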

[7] = TOX21_p53_BLA_p3_viability: Viability Assessment in the Tox21 HCT-116 p53 Agonism Beta-lactamase Assay, Phase 3 (AID 2283593);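 also: cells exposed to compound for 16 h before reading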
In short: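 HCT-116 cells (4000/well) rested 5 h at 37C, then got DMSO compounds by pin tool (217-fold dilution) for 16 h at 37C, 5% CO2. After the bla read, CellTiter-Glo was added and luminescence read at 30 min, room temperature.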

[8] = biological target: Cellular tumor antigen p53 (Homo sapiens) (UniProt P04637); assay: TOX21_p53_BLA_p3_ratio: Tox21 HCT-116 p53 Agonism Beta-lactamase Assay, Ratio, Phase 3 (AID 2283596)
In short: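 Cells were seeded at 4000/well, rested 5 h at 37C, then dosed with DMSO compound solutions (217-fold dilution) for 16 h. CCF4-AM substrate was loaded for 2 h at room temperature, and the 460/530 nm emission ratio was fitted for gain of signal versus DMSO.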

Measured: AC50

Sequence of Cellular tumor antigen p53 (Homo sapiens) (P04637 whole entry, looked up): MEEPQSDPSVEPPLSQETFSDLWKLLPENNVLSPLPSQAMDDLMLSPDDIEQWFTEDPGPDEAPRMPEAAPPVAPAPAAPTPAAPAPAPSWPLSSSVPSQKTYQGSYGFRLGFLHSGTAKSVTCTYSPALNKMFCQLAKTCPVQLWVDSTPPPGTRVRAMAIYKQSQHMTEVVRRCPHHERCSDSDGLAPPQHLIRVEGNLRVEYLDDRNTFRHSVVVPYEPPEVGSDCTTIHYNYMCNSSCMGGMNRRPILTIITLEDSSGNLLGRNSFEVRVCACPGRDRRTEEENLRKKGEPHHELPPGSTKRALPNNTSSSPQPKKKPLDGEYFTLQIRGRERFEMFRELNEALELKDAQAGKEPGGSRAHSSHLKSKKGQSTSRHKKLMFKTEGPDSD

COc1ccc(N=[N+]([O-])c2ccc(OC)cc2)cc1
inactive: [1] | [2] | [3]

CCCc1ncc(C[n+]2ccccc2C)c(N)n1
inactive: [1] | [2] | [4] | [5] | [6]

CO/N=C(/C(=O)N[C@@H]1C(=O)N2C(C(=O)OCOC(=O)C(C)(C)C)=C(C)CS[C@H]12)c1csc(N)n1
inactive: [1] | [2] | [4] | [5]

C=CCCCCCCC=C
inactive: [1] | [2] | [4] | [5] | [6]

CCN1CCC[C@H]1CNC(=O)c1c(O)c(Cl)cc(Cl)c1OC
inactive: [1] | [2] | [3] | [5]

CC(=O)Oc1cccc(C(=O)O)c1OC(C)=O
inactive: [1] | [2] | [4] | [5]

C[C@@H]1O[C@@H](O[C@@H]2[C@@H](O)[C@H](OCCc3ccc(O)c(O)c3)O[C@H](CO[C@@H]3O[C@H](CO)[C@@H](O)[C@H](O)[C@H]3O)[C@H]2OC(=O)/C=C/c2ccc(O)c(O)c2)[C@H](O)[C@H](O)[C@H]1O
inactive: [1] | [2] | [4] | [5]

C=CC(=O)OCCCCCCCC
inactive: [1] | [2] | [4] | [5]

CC(O)c1ccccc1 (stereo not drawn)
inactive: [1] | [2] | [4] | [5] | [6]

CCC(=O)Nc1cccc(N)c1
inactive: [1] | [2] | [4] | [5]

CN1c2cc(O)c(N=NC(N)=O)cc2CC1S(=O)(=O)O (stereo not drawn)
inactive: [1] | [2] | [3]

CC(=O)[C@H]1CC[C@H]2[C@@H]3C[C@H](C)C4=CC(=O)CC[C@]4(C)[C@H]3[C@@H](O)C[C@]12C
inactive: [1] | [2] | [3]

CCCC(C)CC (stereo not drawn)
inactive: [1] | [2] | [4] | [5]

CCCCCCN
inactive: [1] | [2] | [3] | [5]

CCCCCCCCN
inactive: [1] | [2] | [3] | [5]

CCCCCCCCCC(=O)N(C)C
inactive: [1] | [2] | [3] | [5]

C[C@@H]1CC[C@H]2C(C)(C)[C@H]3C[C@@]12CC[C@@]3(C)O
inactive: [1] | [2] | [4] | [6]

CCC(=O)C=CC1C(C)=CCCC1(C)C (stereo not drawn)
inactive: [1] | [2] | [5]

CN(C)CCc1c[nH]c2ccc(Cn3cncn3)cc12
inactive: [1] | [2] | [6]

C=CCOc1cc(Cl)ccc1C(=O)NCCN(CC)CC
inactive: [1] | [2] | [3] | [6]

O=C(O)c1cc(=O)c2ccccc2o1
inactive: [1] | [2] | [5] | [6]

C[N+](C)(C)CCCCCCCCCC[N+](C)(C)C
inactive: [1] | [2] | [5] | [6]

ClC(Cl)(Br)Br
inactive: [1] | [2] | [5]

NC/C=C/C(=O)O
inactive: [1] | [2] | [5] | [6]

CN(C)CCC[C@@]1(c2ccc(F)cc2)OCc2cc(C#N)ccc21
inactive: [1] | [2] | [3] | [6]

CNC(=O)C[C@@H](N)C(=O)N[C@@H](C(=O)N[C@@H]1C(=O)N2[C@@H]1SC(C)(C)[C@@H]2C(=O)O)c1ccc(O)cc1
inactive: [1] | [2] | [5] | [6]

Cc1cccc(C)c1NC(=O)c1cc(S(N)(=O)=O)c(Cl)cc1O
inactive: [1] | [7]

O=C(O)[C@H](O)[C@@H](O)[C@H](O[C@@H]1O[C@H](CO)[C@H](O)[C@H](O)[C@H]1O)[C@H](O)CO
inactive: [1] | [2] | [5]

O=P(O)(O)C(O)(Cn1ccnc1)P(=O)(O)O
inactive: [1] | [2] | [3] | [5] | [6]

CCC(C)(C)OC(=O)N[C@@H](Cc1c[nH]c2ccccc12)C(=O)N[C@@H](CCSC)C(=O)N[C@@H](CC(=O)O)C(=O)N[C@@H](Cc1ccccc1)C(N)=O
inactive: [1] | [2] | [5] | [6]

CCC(C)C(C(=O)OCC[N+](C)(CC)CC)c1ccccc1 (stereo not drawn)
inactive: [1] | [7] | [8] | [4]

CCN(CC)CCNC(=O)c1cc(Br)c(N)cc1OC
inactive: [1] | [2] | [5] | [6]

NCCCNCCCCNC(=O)C(O)NC(=O)CCCCCCN=C(N)N (stereo not drawn)
inactive: [1] | [2] | [3] | [5] | [6]

Cn1cc(S(C)=O)c(=O)c2ccc(F)cc21 (stereo not drawn)
inactive: [1] | [2] | [6]

CCCCC
inactive: [1] | [2] | [3] | [5] | [6]

CCCCOC(=O)CO
inactive: [1] | [2] | [5] | [6]

CCCCCCCN(CC)CCCC(O)c1ccc(NS(C)(=O)=O)cc1 (stereo not drawn)
inactive: [1] | [7] | [8] | [4]

CCNc1nc(NC(C)CC)nc(OC)n1 (stereo not drawn)
active: [5] 0.00012 µM
inactive: [1] | [2] | [3] | [6]

O=C(O)c1ccc(NC2OC[C@@H](O)[C@H](O)[C@H]2O)cc1 (stereo partly drawn)
inactive: [1] | [2] | [6]

CCC(C)=NO[Si](C)(ON=C(C)CC)ON=C(C)CC
inactive: [1] | [2] | [3] | [6]

O=c1[nH]cnc2nc[nH]c12
inactive: [1] | [2] | [3] | [6]

N=C(N)N
inactive: [1] | [2] | [5] | [6]

CC(N)CCCC(C)(C)O (stereo not drawn)
inactive: [1] | [2] | [5]

COc1cc([C@H]2Oc3cc([C@H]4Oc5cc(O)cc(O)c5C(=O)[C@@H]4O)ccc3O[C@@H]2CO)ccc1O
active: [2] 86.2 µM | [6] 87.1 µM
inactive: [1]

CN1CCN(C(=O)C2CCCCC2)CC1
inactive: [1] | [2] | [5]

C[C@@H]1C[C@H]2[C@@H]3CCC4=CC(=O)C=C[C@]4(C)[C@@]3(F)[C@@H](O)C[C@]2(C)[C@H]1C(=O)CO
inactive: [1] | [7] | [8]

CC(C)CN(C[C@@H](O)[C@H](Cc1ccccc1)NC(=O)O[C@@H]1CCOC1)S(=O)(=O)c1ccc(N)cc1
inactive: [1] | [2] | [5]

C=C(C)C(=O)OCC[N+](C)(C)C
active: [3] 72.9 µM
inactive: [1] | [2] | [6]

CC(C)=CCCC(C)=CC=NO
inactive: [1] | [7]

NO
inactive: [1] | [2] | [6]

CN(C)CCc1c[nH]c2ccc(C[C@H]3COC(=O)N3)cc12
inactive: [1] | [2] | [3] | [5] | [6]

O=[N+]([O-])c1ccc(/C=N\O)o1
inactive: [1] | [2] | [3] | [6]

N#CCc1ccccc1[N+](=O)[O-]
inactive: [1] | [2] | [3] | [5] | [6]

CCc1ccc(C)cc1
inactive: [1] | [2] | [5]

CCCCCCCN
inactive: [1] | [2] | [6]

N[C@H](C(=O)O)c1ccc(O)cc1
inactive: [1] | [2] | [3] | [5] | [6]

CC(C)C(=O)OC(=O)C(C)C
inactive: [1] | [7] | [8] | [4] | [3]

Cc1ccc(NC(=O)N(C)C)cc1NC(=O)N(C)C
not listed: [2] | [6]
inactive: all other assays above

CC(C)(C)NC[C@H](O)COc1cccc2c1CCCC2=O
not listed: [2] | [6]
inactive: all other assays above

OCCOCCN1CCN(C(c2ccccc2)c2ccc(Cl)cc2)CC1 (stereo not drawn)
active: [3] 0.000384 µM | [6] 0.000245 µM
inactive: [1] | [7] | [8] | [4] | [3] | [5] | [6]

CCc1ncnc2cc(OC)c(OC)cc12
not listed: [2]
inactive: all other assays above

NC(=O)CCCCC(N)=O
not listed: [2] | [6]
inactive: all other assays above

CC(=O)OC[C@H]1O[C@@H](O[C@H]2[C@H](O)[C@@H](OC(=O)c3ccccc3C(=O)O)[C@H](O)O[C@@H]2COC(C)=O)[C@H](O)[C@@H](OC(=O)c2ccccc2C(=O)O)[C@@H]1O
inactive: [1] | [7] | [8] | [4]

O=C1[C@H]2CCCC[C@H]2C(=O)N1CCCCN1CCN(c2nsc3ccccc23)CC1
not listed: [2] | [6]
inactive: all other assays above

Nc1c(N=Nc2ccc(-c3ccc(N=Nc4cc(S(=O)(=O)O)c5ccccc5c4N)cc3)cc2)cc(S(=O)(=O)O)c2ccccc12
not listed: [2]
inactive: all other assays above

O=S(=O)(O)Oc1ccc(C(c2ccc(OS(=O)(=O)O)cc2)c2ccccn2)cc1
not listed: [2]
inactive: all other assays above

COc1cc2nc(N3CCN(C(=O)C4COc5ccccc5O4)CC3)nc(N)c2cc1OC (stereo not drawn)
inactive: [1] | [7] | [8] | [4]

CNc1cc(OC)c(C(=O)N[C@H]2CCN(Cc3ccccc3)[C@H]2C)cc1Cl
not listed: [2] | [6]
inactive: all other assays above

O=C1CCCCO1
not listed: [2] | [6]
inactive: all other assays above

OCCN1C[C@H](O)[C@@H](O)[C@H](O)[C@H]1CO
not listed: [2] | [6]
inactive: all other assays above
